Hit rate of the full screen: of about 13,000 compounds, about 3,200 (25%) showed an effect of 50% or more. The list shows a part of the results.
Each compound was assayed on P. falciparum stage V gametocytes. Settings: 48 h, 5 µM; inhibitor.
Parameters: BacTiter-Glo ATP luminescence viability of purified stage V gametocytes in 384-well plates, per cent inhibition versus DMSO

Row | SMILES | % Inhibition [%]
1 | O=[N+]([O-])c1ccccc1/C=N/Nc1ccnc2ccc(C(F)(F)F)cc12 [TCMDC-142044] | -33.57
2 | O=C(Nc1ccc(Cn2nc(Cl)c(N3CCNCC3)cc2=O)cc1)Nc1ccc(-c2ccccc2)cc1 [TCMDC-141700] | -30.94
3 | Cc1cc(I)ccc1Nc1nc2nonc2nc1Nc1ccc(I)cc1C [TCMDC-124083] | 56.47
4 | COc1ccc(-c2ccc(NC(=O)c3cccc(C#N)c3)cc2)cc1CN1CCCC(C(N)=O)C1 (stereo not drawn) [TCMDC-132533] | 78.38
5 | COc1ccccc1Oc1c(N(C)S(=O)(=O)c2ccc(C(C)C)cc2)nc(C(F)(F)F)nc1N(C)S(=O)(=O)c1ccc(C(C)C)cc1 [TCMDC-132001] | 61.81
6 | COc1ccc2nccc(N(C)CC3(O)CCN(CC(O)c4ccc5c(c4)NC(=O)CS5)CC3)c2n1 (stereo not drawn) [TCMDC-141471] | 38.6
7 | CC(Sc1nc(-c2ccccc2)c(-c2ccccc2)o1)C(=O)NC1CC1 (stereo not drawn) [TCMDC-125313] | 34.01
8 | CCn1c(-c2nonc2N)nc2c(-c3cccc(NC(=O)Nc4cccc(C(F)(F)F)c4)c3)ncc(OCCCN)c21 [TCMDC-136178] | 94.17
9 | CC(C)CCNc1nc(NCCCc2ccccc2)c2cc(O)ccc2n1 [TCMDC-138381] | 95.75
10 | Clc1cc2c(Nc3ccc(Oc4ccccc4)cc3)ccnc2cc1-c1ccc(CNCCN2CCOCC2)o1 [TCMDC-138464] | 21.03
11 | N=C(/N=C(/NCCCCCCN/C(=N\C(=N)Nc1ccc(Cl)cc1)N1CCOCC1)N1CCOCC1)Nc1ccc(Cl)cc1 [TCMDC-131813] | 108.7
12 | O=C(/C=C/c1ccc(Cl)c(Cl)c1)N1CCC(CN2CCC(c3c[nH]c4cc(C(F)(F)F)ccc34)CC2)CC1 [TCMDC-139860] | 22.64
13 | Cc1ccc(F)c(OCC2CCN(c3ccc(C(=O)NC4CC4)cn3)CC2)c1 [TCMDC-134037] | 41.12
14 | Cc1onc(-c2c(Cl)cccc2Cl)c1C(=O)NC1=NC(C)(C)ON1c1ccccc1 [TCMDC-123777] | -4.951
15 | O=S(=O)(Nc1cccc(CCN2CCCCC2CCN2CCCC2)c1)c1cccc2ccccc12 (stereo not drawn) [TCMDC-134092] | 40.53
16 | COc1ccc2nc3cc(Cl)ccc3c(NCCO)c2c1 [TCMDC-124272] | 0.5882
17 | Cc1noc(-c2cccs2)c1C(=O)NC(C)c1cccc2ccccc12 (stereo not drawn) [TCMDC-124788] | -15.69
18 | COc1cc(CNC[C@@H](O)[C@H](Cc2ccccc2)NC(=O)c2cc(OC(C)C)cc(N3CCCS3(=O)=O)c2)cc(OC)c1 [TCMDC-134559] | 3.73
19 | CN(C)CCC1CCN(CCS(=O)(=O)c2cccc(Nc3ccc(-c4cccc(F)c4)cn3)c2)CC1 [TCMDC-134375] | 43.14
20 | Fc1cccc(Cl)c1-c1nc(NCCC(c2ccccc2)c2ccccc2)no1 [TCMDC-134175] | -12.09
21 | O=C(CCN1C(=O)c2ccccc2C1=O)N1CCN(CC=Cc2ccccc2)CC1 [TCMDC-125744] | 5.299
22 | CC(C)(C)SCC(O)Cn1c2ccc(Br)cc2c2cc(Br)ccc21 (stereo not drawn) [TCMDC-124058] | -64.42
23 | CN(c1cc(NC(=O)c2ccc(F)cc2)ccn1)C1CCN(Cc2ccc(C#N)cc2)CC1 [TCMDC-134979] | 11.6
24 | COc1ccc(-c2nc(NC(=O)COc3ccc(C(C)=O)cc3)sc2C)cc1 [TCMDC-125108] | 2.358
25 | O=C(Nc1ccc2c(c1)CNCC2)c1ccc(-c2ccc(Cl)cc2)cc1 [TCMDC-141479] | 71.62
26 | CC1CCN(Cc2cccc(C(=O)NCc3ccc(F)c(-c4cccc(CN5CCN[C@@H](C)C5)c4)c3)c2)CC1 [TCMDC-136206] | 100.7

Row | SMILES | % Inhibition [%]
27 | Cc1ccc(O)c(C(=O)c2cc(C(=O)Nc3ccccc3C)c(=O)n(-c3ccccc3C)c2)c1 [TCMDC-123627] | 58.98
28 | Cc1cc(C(=O)Nc2ccc(C)c(-c3nc(N(C(=O)c4ccc(F)c(C)c4)C4CCNCC4)nc4c3ccc(=O)n4-c3c(F)cccc3F)c2)ccc1F [TCMDC-135913] | 55.46
29 | COc1nc2c(CCN3CC[C@H](NCc4ccc5c(c4)NC(=O)CO5)[C@H](O)C3)c(Cl)cnc2cc1F [TCMDC-135805] | -8.55
30 | Nc1ccn([C@@H]2O[C@H](COC(c3ccccc3)(c3ccccc3)c3ccccc3)[C@@H](O)[C@@H]2O)c(=O)n1 [TCMDC-131864] | 13.5
31 | CC[C@H](C)CNC(=O)c1cncc(-c2cccc(CNC3Cc4ccccc4C3)c2)c1 [TCMDC-134218] | -33.07
32 | CC1CN(Cc2csc(Nc3ccccc3)n2)CC(C)O1 (stereo not drawn) [TCMDC-125078] | 46.05
33 | CCOC(=O)Nc1cc(-c2csc(N=C(N)N)n2)cc([N+](=O)[O-])c1 [TCMDC-137230] | -82.77
34 | CCN(CC)CC(O)Cc1c2ccc([N+](=O)[O-])cc2nc2cc(OC)c(OC)cc12 (stereo not drawn) [TCMDC-138126] | 37.45
35 | CC1(C)N=C(NC(=O)c2cc([N+](=O)[O-])cc([N+](=O)[O-])c2)N=C(N)N1OCc1cccc2ccccc12 [TCMDC-131584] | -17.03
36 | COc1cc2nc(NCC3CCN(c4nc(N)c5cc(OC)c(OC)cc5n4)CC3)nc(N)c2cc1OC [TCMDC-138723] | 112.2
37 | CC(C)(C)c1cc(C(=O)N2CCN(c3ccc(C(F)(F)F)cn3)CC2)n(Cc2ccc(F)cc2)n1 [TCMDC-123791] | 22.03
38 | OC1(CNCc2ccccc2)CCN(CCc2c[nH]c3ccc(F)cc23)CC1 [TCMDC-131975] | 35.49
39 | O=C(c1cc(-c2ccco2)[nH]n1)N1CCN(S(=O)(=O)c2ccc(Cl)cc2)CC1 [TCMDC-124698] | 58.01
40 | CN(Cc1cccc(O)c1)C1CCN(c2cc(NC(=O)c3ccc(F)cc3)ccn2)CC1 [TCMDC-134965] | -26.89
41 | CC(C)(CNC(=O)/C=C/c1ccc(C(F)(F)F)cc1)CNc1cc(=O)c2ccccc2[nH]1 [TCMDC-139403] | -57.07
42 | COC(=O)Nc1cc(C(F)(F)F)ccc1N1CCC(CNS(=O)(=O)c2ccc(OC)cc2)CC1 [TCMDC-134157] | 29.26
43 | O=C(O)C(F)(F)F.c1cc(CNCCc2ccncc2)cc(-c2ccc(-c3nc4ccccc4[nH]3)s2)c1 [TCMDC-132842] | -14.4
44 | COC(=O)CCCCOc1c(OC)cc(Cc2cnc(N)nc2N)cc1OC [TCMDC-137353] | 24.77
45 | CO/C(=C/C=C/c1cc2cc(Cl)c(Cl)cc2[nH]1)C(=O)NC1CC(C)(C)N(C)C(C)(C)C1 [TCMDC-139097] | 81.55
46 | OC(c1ccccc1)C1CN(CCC2CC3CCC2C3)CCC1(O)c1ccccc1 (stereo not drawn) [TCMDC-131996] | -67.18
47 | O=C(O)CCSSc1cccc[n+]1[O-] [TCMDC-141973] | 168.8
48 | CN1CCN(Cc2ccc(-c3ccc4c(Nc5ccc(Cl)cc5F)ccnc4c3)o2)CC1 [TCMDC-138395] | -22.3
49 | N#Cc1ccc(CN2CCC(Oc3ccc(NC(=O)c4ccco4)cc3Cl)CC2)cc1 [TCMDC-133957] | 8.133
50 | N#Cc1c(N)n(CCc2ccc(F)cc2)c2nc3ccccc3nc12 [TCMDC-125779] | 44.22
51 | O=S(=O)(c1ccccc1C(F)(F)F)C1CC2CCC(C1)N2S(=O)(=O)c1ccc(Cl)c(C(F)(F)F)c1 (stereo not drawn) [TCMDC-134268] | 33.38
52 | Cc1ccc(C2CC(=O)CC(c3ccccn3)C2[N+](=O)[O-])cc1 (stereo not drawn) [TCMDC-139131] | 6.685

Row | SMILES | % Inhibition [%]
53 | CCCOc1cc(OCCC)cc(-c2ccc(C(=O)Nc3ccc4ccc(C)nc4c3)c(=O)[nH]2)c1 [TCMDC-141499] | 82.34
54 | CC[C@H]1CN2CC[C@@H]1C[C@H]2[C@H](O)c1cc(N2CCC(c3ccccc3)CC2)nc2ccc(OC)cc12 [TCMDC-141435] | 91.21
55 | CCN(CC)CCn1c2ccccc2c2ccc(C(=O)Nc3ccc4sc(C)nc4c3)cc21 [TCMDC-135280] | -1.763
56 | CCC(C)c1ccc(NC(=O)c2ccc(S(=O)(=O)Nc3ccc(OC)c(N4CCN(CC5CC5)CC4)c3)cc2)cc1 (stereo not drawn) [TCMDC-136299] | -16.95
57 | CCN(CCCN1CCCCC1)c1cc(C)nc(Nc2ccc(C)c(F)c2)n1 [TCMDC-132437] | 25.13
58 | CN1CCC[C@@H](Oc2cc3c(cc2Br)CCN3C(=O)Nc2ccc(-c3ccncc3)c(Cl)c2)C1 [TCMDC-139237] | -19.19
59 | CS(=O)(=O)Nc1cccc(-c2cnc3[nH]cc(-c4ccc(C(=O)O)c(F)c4)c3c2)c1 [TCMDC-136221] | 80.96
60 | COc1ccc2ccccc2c1CCCCN1CCN(CC(c2ccc(F)cc2)N2CCN(C(C)C)CC2)CC1 (stereo not drawn) [TCMDC-134847] | 46.9
61 | CN(c1cc(NC(=O)c2ccc(F)cc2)ccn1)C1CCN(Cc2cccc(F)c2)CC1 [TCMDC-135019] | 38.57
62 | N#CC(CC(=O)c1ccc(Cl)cc1)c1cccc(F)c1 (stereo not drawn) [TCMDC-123760] | 17.52
63 | CC(CN(C)C)C(=O)Nc1ccc(-c2ccc(-c3nc4ccccc4[nH]3)s2)cc1 (stereo not drawn) [TCMDC-137100] | 21.36
64 | OC1CCC(Nc2ccc3ncc(-c4ccc(Cl)cc4)n3n2)CC1 (stereo not drawn) [TCMDC-136693] | 13.04
65 | O=C(Cc1cc(=O)oc2cc(O)ccc12)NC1CCC(CN2CCC(c3c[nH]c4ccccc34)CC2)CC1 (stereo not drawn) [TCMDC-139882] | -52.99
66 | O=C(NC(Nc1ccc([N+](=O)[O-])cc1)C(Cl)(Cl)Cl)c1cccc(Cl)c1 (stereo not drawn) [TCMDC-124129] | 26.63
67 | COc1ccc(NC(=O)c2ccc(-c3ccc(-c4cccnc4)cc3)c(C)c2)cc1OCCN(C)C [TCMDC-138989] | 38.05
68 | COc1ccc2nccc([C@@H](O)CN3CCC(NC(=O)/C=C/c4cccc(NC(C)=O)c4)CC3)c2c1 [TCMDC-141029] | -15.14
69 | O=C(Nc1ccc(N2CCCN(Cc3cccc(F)c3)CC2)cc1)c1ccc(F)cc1 [TCMDC-135020] | -31.48
70 | O=S(=O)(NCCN1CCCC1)c1ccc(-c2ccc(CNCc3ccc(F)cc3)cc2)s1 [TCMDC-132284] | 66.59
71 | COc1ccc2ncc(F)c(CCN3CCC(NCc4cc(OC)c5c(c4)OCCO5)CC3)c2n1 [TCMDC-135509] | 17.67
72 | COc1ccc2nccc([C@@H](O)CN3CCC(NCc4nc5c(F)cc(F)cc5[nH]4)CC3)c2c1 [TCMDC-140664] | -52.05
73 | CC(C)CNC(=O)c1ccnc(-c2ccc(CNC3Cc4ccccc4C3)cc2)c1 [TCMDC-134254] | 4.563
74 | CC(C)[C@H](NC(=O)c1c(F)cccc1F)C(=O)Nc1ccc(Cc2nc3ccccc3s2)cc1 [TCMDC-125031] | 63.22
75 | CCOc1cc(OCC)c2ccccc2c1CNCCCCCCNCc1c(OCC)cc(OCC)c2ccccc12 [TCMDC-137982] | 121.9
76 | Clc1cc(Cl)cc(Nc2ccnc(Nc3cc(Cl)cc(Cl)c3)n2)c1 [TCMDC-134277] | -19.19
77 | COc1ccc(C(=O)NC(c2ccc(Cl)cc2Cl)c2cc(Cl)c3cccnc3c2O)cc1 (stereo not drawn) [TCMDC-125549] | 15.16
78 | CCCCN(C(=O)c1ccccc1C)c1nnc(-c2ccccc2C)s1 [TCMDC-124385] | 52.67

Source: publication PMC4552634, “A New Set of Chemical Starting Points with Plasmodium falciparum Transmission-Blocking Potential for Antimalarial Drug Discovery” (PLoS ONE, 2015)
